Screens as filed in PubChem.
This is a sample that favours compounds with a hit; in the whole collection about 4.3% have one here.
D3 ag: activates the human D3 dopamine receptor | P35462 | D3R DiscoveRx beta-arrestin cells, luminescence, 90 min | max activation, % | actives 0.58% (n = 410,000) | AID 652048; in the data active = max activation above about 30%; note: 0% is about no effect
Target sequence (P35462 whole entry, looked up): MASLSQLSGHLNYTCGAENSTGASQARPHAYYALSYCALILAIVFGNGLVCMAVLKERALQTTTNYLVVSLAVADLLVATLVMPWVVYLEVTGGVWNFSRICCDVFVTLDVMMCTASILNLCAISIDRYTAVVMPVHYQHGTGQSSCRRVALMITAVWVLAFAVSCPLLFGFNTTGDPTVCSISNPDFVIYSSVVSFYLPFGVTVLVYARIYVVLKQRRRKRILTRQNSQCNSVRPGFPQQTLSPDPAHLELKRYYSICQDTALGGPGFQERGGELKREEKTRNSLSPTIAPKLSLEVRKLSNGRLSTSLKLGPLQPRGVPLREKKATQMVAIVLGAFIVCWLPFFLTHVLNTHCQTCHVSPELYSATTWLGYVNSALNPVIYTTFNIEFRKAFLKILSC
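Cells at 1500/well, incubated overnight, then treated with pinned compounds (dopamine as control) for 90 min at 37 degrees C. DiscoveRx reagent added for 30 - 60 minutes at room temperature; luminescence read.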
GLP-1R inv ag: acts as inverse agonist at human GLP-1 receptor. AID 624417. HEK293 GLP-1R CRE-luciferase, luminescence, 24 h; GLP-1R form is constitutively active. P43220. actives 1.6% (n = 410,000). Potency, µM (titrated, usually from 38.3 µM), for the others: top-dose activity change, negative = inhibition, hits mostly inhibitors; note: potency is the fitted concentration of half-maximal effect; % is set by controls: 0 for no effect and ±100 for the full control effect; nearly all actives have a fitted effect of over 55% in size
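HEK293 cells stably co-expressing a cAMP-responsive luciferase reporter and constitutively active GLP-1R were seeded, incubated 12 h, then exposed to compounds for 24 h at 37 C. Luminescence was read 12 min after detection reagent; inverse agonists lower signal.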
DRD3 antagonist: antagonists of human D3 dopamine receptor; P35462; D3R cells, DiscoveRx beta-arrestin luminescence, antagonist mode; hits give low values; max response, negative = inhibition, %; actives 2.5% (n = 360,000); in the data active = max response below about -50%; inconclusive = no clear call, values can overlap the other calls; note: % is set by controls: 0 for no effect and ±100 for the full control effect
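Cells expressing the human receptor were seeded at 1500 cells/well, incubated overnight at 37 degrees C in 5% CO2, then exposed to library compounds with dopamine controls for 90 minutes at 37 degrees C before luminescent detection.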
GLP1R ag: agonists of human GLP-1 receptor. P43220. HEK293 GLP-1R CRE-luciferase, luminescence, 4-6 h; cells express a hypersensitive GLP-1R form. Potency, µM (titrated, usually from 45.6 µM), for the others: at the top dose activation, most hits filed as activators. actives 0.007% (n = 380,000). AID 624172; note: potency is the fitted concentration of half-maximal effect; % of control where 0% means no effect
Starred values were filed as active, the others as inactive; ? = inconclusive; / = not tested or not shown. Unless noted, calls come from the whole dose curve; as a rule, active = well fitted curve in the direction sought with a large enough effect; inconclusive = small, poorly fitted or top-dose-only effect, or another doubt; inactive = no such curve, though single readings can be large; an effect the other way counts as inactive or inconclusive.

SMILES | D3 ag | GLP-1R inv ag | DRD3 antagonist | GLP1R ag
CC1(C)CC(NC(=O)c2ccccc2C(=O)NC2CC(C)(C)NC(C)(C)C2)CC(C)(C)N1 | 4 | 5% | 18 | 0%
Cc1c(Cl)cccc1NC(=O)N1CCCN(c2nc(-c3ccccc3)ns2)CC1 | 8 | 5µM* | 0 | 6%
CCCOc1ccc(-c2nc(N3CCN(C)CC3)c3ccccc3n2)cc1 | -10 | ? | -59* | 34%
CC(C)(C)OC(=O)N[C@@H](Cc1ccccc1)c1nnc(S(=O)(=O)Cc2cccc(F)c2)o1 | -22 | ? | -4 | -1%
Cc1nc(N2CCCCC2C)c2c(C)c(C(=O)Nc3cccc(C(F)(F)F)c3)sc2n1 (stereo not given) | 15 | 10µM* | 54 | 4%
CCOc1cc(C(=O)NC2CC(C)(C)NC(C)(C)C2)cc(OCC)c1OCC | 3 | ? | -5 | 0%
COc1ccc(OC)c(S(=O)(=O)Nc2cc3c(cc2C)n(C)c(=O)c(=O)n3C)c1 | 6 | 3% | / | /
CCCCCn1c(=O)[nH]c2cc(C(=O)Nc3cc(OC)cc(OC)c3)ccc2c1=O | -4 | -3% | / | 1%
CCCCc1cc(=O)oc2cc(OCC(=O)NC3CCN(Cc4ccccc4)CC3)ccc12 | -15 | 1% | -54* | 0%
COc1ccc(C(O)c2nc(-c3ccccc3)cs2)cc1 (stereo not given) | 63* | -25% | -7 | 4%
O=C(Cc1ccccc1F)Nc1nc(-c2ccc(F)cc2)cs1 | 10 | 8.9µM* | 38 | 2%
C=CCOc1cc(Cl)ccc1C(=O)NCCN(CC)CC | -24 | / | / | -5%
O=C(Cn1cnc2c(OCc3ccccc3)ncnc21)NCc1ccccn1 | 0 | -15% | -67* | -8%
CCOC(=O)Cn1c(=O)oc2cc(S(=O)(=O)NCc3ccc(F)cc3)ccc21 | -3 | -21% | / | /
CC(NC(=O)CN(c1cccc(C(F)(F)F)c1)S(=O)(=O)c1ccc(Cl)c([N+](=O)[O-])c1)c1ccccc1 (stereo not given) | -17 | ? | -54* | -1%
COc1ccc(OC)c(-c2cc(C(=O)NCc3cccs3)no2)c1 | -27 | 0% | -96* | 30%
CCN1CCN(/C=N/c2nc3c(s2)CCCC3)CC1 | 0 | ? | -75* | -12%
COc1cc(CNc2ccc(CNc3ncn[nH]3)cc2)ccc1OCc1ccccc1 | 0 | 2µM* | -6 | 7%
COc1ccc(-c2nc3scc(CCNS(=O)(=O)c4ccc(Oc5ccccc5)cc4)n3n2)cc1OC | 1 | 57% | / | /
Cc1ccc(S(=O)(=O)n2nc(C)c(S(=O)(=O)N3CCC(C)CC3)c2C)cc1 | -8 | 3% | / | -2%
CC(C)(C)OC(=O)N1CCC[C@H]1c1nnc(SCc2ccccc2Cl)o1 | 3 | ? | 20 | 2%
O=C(c1ccc(Cl)cc1)N(c1ccccn1)C1CCCCC1 | 0 | -31% | -19 | 3%
CCOc1ccccc1CNC(=O)c1oc2c(c1C)-c1nn(Cc3cccc(Cl)c3)cc1CC2 | -13 | ? | / | /
C[C@H](CN1c2ccccc2Sc2cccnc21)N(C)C | / | / | / | 1%
CCOc1ccc(C(c2c(O)cc(C)n(Cc3ccco3)c2=O)N2CCN(c3ccccc3)CC2)cc1 (stereo not given) | -15 | ? | / | /
SMILES | D3 ag | GLP-1R inv ag | DRD3 antagonist | GLP1R ag
COc1cc2ccccc2cc1C(=O)N1CCc2ccccc21 | -6 | 7.9µM* | 1 | 2%
COc1cc2c(cc1NC(=O)C(C)N1CCN(S(=O)(=O)c3ccc(C)c(C)c3)CC1)oc1ccccc12 (stereo not given) | 31* | 44% | -21 | 1%
O=c1c2cccnc2n(Cc2ccc(Cl)cc2)c(=O)n1Cc1ccc(F)cc1 | 1 | 17% | / | /
CCOc1ccc(NC(=O)c2cc(=O)c3cc(CC)ccc3o2)cc1 | 6 | -1% | / | /
O=C(NCCN1CCOCC1)c1cc2sccc2n1Cc1ccc(F)cc1 | -65 | 1% | -97* | 12%
CCN(CC)c1ccc(/C=N/n2c(-c3ccccc3Br)n[nH]c2=S)cc1 | -34 | ? | -71* | 5%
COc1ccc(C=NCC2COc3ccccc3O2)cc1OC (stereo not given) | -27 | 0% | -51* | -6%
COc1cc(OC)c(NC(=S)Nc2cc(Cl)cc(Cl)c2)cc1Cl | 6 | ? | 9 | 10%
COc1ccc(-c2oc3ccccc3c2C(=O)OCc2ccccc2OC)cc1 | -18 | ? | 0 | -2%
CC1CN(C(=O)c2cccc(COc3ccccc3Cl)c2)CC(C)O1 (stereo not given) | -1 | -18% | -11 | 24%
CC1=C(C(=O)NC(C)CCc2ccccc2)C2(CCC(C)CC2)OC1=O (stereo not given) | 1 | 8.9µM* | 10 | 13%
Cc1cccc(OCCCn2c(CCNC(=O)C3CCCCC3)nc3ccccc32)c1 | -18 | ? | / | /
CCOC(=O)N1CCC(N2CCCC(C(=O)c3cc(F)ccc3OC)C2)CC1 (stereo not given) | -19 | ? | -68* | 0%
Cn1c(SCc2nnc(-c3ccccc3Br)o2)nc2sc3c(c2c1=O)CCC3 | 34* | 67% | 27 | 17%
O=C(Nc1ccccc1)N1CCN(c2nc(-c3ccccc3)ns2)CC1 | 36* | ? | 11 | 0%
COc1ccc(C2=Nn3c(nnc3-c3cccnc3)SC2)cc1OC | 2 | 0% | -4 | 2µM*
O=[N+]([O-])c1ccc(O)c2cccnc12 | -3 | 0% | -26 | -1%
CCOc1ccc(N(C(C)C(=O)NCCSc2ccc(Cl)cc2)S(C)(=O)=O)cc1 (stereo not given) | -3 | ? | / | -2%
Oc1cc(O)c(CN2CCOCC2)cc1CN1CCOCC1 | -4 | 20% | 17 | -4%
CC(C)Cn1c(=O)c2sccc2n2c(CCCC(=O)NCC(C)c3ccccc3)nnc12 (stereo not given) | 2 | 8% | / | /
COc1cccc(OC)c1OCCNCC1CSc2ccccc2O1 (stereo not given) | -81 | ? | -95* | -5%
COc1cccc(-c2nnc(SCC(=O)N3CCCc4ccccc43)o2)c1 | 1 | ? | -52* | -1%
Clc1ccc(SCCOCCN2CCCCCC2)cc1 | -8 | ? | -115* | -3%
O=c1cc(-c2ccc(O)cc2)oc2cc(O)c(C3OC(CO)C(O)C(O)C3O)c(O)c12 (stereo not given) | -26 | 18% | -64* | 3%
COc1ccc(SC[C@H](C)CN2CC[C@H](NC(=O)OCc3ccccc3)CCC2=O)cc1 | 15 | 10µM* | 20 | 12%
SMILES | D3 ag | GLP-1R inv ag | DRD3 antagonist | GLP1R ag
CN(C)CCCN(C(=O)c1ccc2c(c1)OCCO2)c1nc2ccccc2s1 | -28 | -4% | / | /
O=C(NCc1ccc(F)cc1)C(c1ccco1)N(C(=O)c1csnn1)c1ccccc1 (stereo not given) | 49* | -9% | 7 | 5%
CCN(Cc1ccc(C#CCCO)cc1)CC1CCCN(CCc2cccc(F)c2)C1 (stereo not given) | -11 | 10µM* | -9 | 1%
Cc1ccc(C)c(CN2CCC(CNC(=O)Nc3ccc(F)c(Cl)c3)CC2)c1 | -21 | ? | -66* | 1%
CCCOc1cc(N(CC)CC)ccc1/C=C(/C#N)c1nc2ccc(C)cc2[nH]1 | -9 | ? | -24 | 17%
Cc1ccc(C2c3[nH]c4ccccc4c3CCN2C(=O)c2ccc(N(C)C)cc2)cc1 (stereo not given) | -10 | ? | / | /
